Compound activity: PubChem, National Center for Advancing Translational Sciences (NCATS)
NS1 inh – qHTS Assay for Inhibitors of Influenza NS1 Protein Function. Potency, µM (highest dose often 46.1 µM), without a hit: top-dose activity, positive = more growth. AID 2326, 2010. 270,000 compounds, 0.4% hits; calls by dose curve; also: actives are rising curves; nearly all actives have a fitted effect of over 50% in size
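Read-out: OD600 growth recovery of NS1-expressing budding yeast. Cells grown overnight at 30C in -URA glucose medium, washed, resuspended and diluted 1:100 in 2% galactose assay medium, pH 6.0. Same strain lacking NS1 served as positive control.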
Pf growth 96h – Primary qHTS for delayed death inhibitors of the malarial parasite plastid, 96 hour incubation; 320,000 compounds, 6.9% hits; Potency, µM (titrated, usually from 28.7 µM), without a hit: at the highest dose activity change, negative = inhibition, usual class: inhibitors; P. falciparum luciferase reporter growth, 96 h; also: % is scaled to controls: 0 for no effect and ±100 for the full control effect
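Luminescence readout: decreased luciferase signal marks inhibited growth of reporter-expressing P. falciparum in infected red cells (2% hematocrit, 0.05% parasitemia final), exposed to compound two generations (96 h, 37 C, 5% CO2).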
Vaccinia mCherry – qHTS for Stage-Specific Inhibitors of Vaccinia Orthopoxvirus: mCherry Reporter Primary qHTS | Vaccinia virus mCherry reporter infection, fluorescence | AID 720579, 2013 | Potency, µM (titrated, usually from 36.5 µM), inactives show at the top dose activity change, negative = inhibition, hits mostly inhibitors | 310,000 compounds, 0.63% hits; calls by dose curve; tested in A549 cells; also: % is scaled to controls: 0 for no effect and ±100 for the full control effect; nearly all actives have a fitted effect of over 35% in size
HCV inh – qHTS Assay for Inhibitors of Hepatitis C Virus (HCV); Huh7.5.1 HCVcc-Cre infection, luciferase reporter, 44 h; Potency, µM (titrated, usually from 41.8 µM), for the others: at the top dose activity change, negative = inhibition, usual class: inhibitors; 340,000 compounds, 3.4% hits; AID 651820, 2012; also: % is scaled to controls: 0 for no effect and ±100 for the full control effect
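After 44 h co-culture of compound, cells and HCVcc-Cre (~0.5 moi), substrate is added for 15 min at room temperature and luciferase measured over 15 sec. Cells were seeded at 1,000/well and pre-cultured 4 h.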
Pf growth 48h – Primary qHTS for delayed death inhibitors of the malarial parasite plastid, 48 hour incubation | P. falciparum luciferase growth in erythrocytes, 48 h | Potency, µM (doses to about 28.7 µM), for the others: top-dose activity change, negative = inhibition, hits mostly inhibitors | 310,000 compounds, 5.9% hits | AID 504832, 2011; also: % is scaled to controls: 0 for no effect and ±100 for the full control effect
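Cell-based growth assay: transgenic P. falciparum expressing firefly luciferase, cultured in red cells within RPMI 1640 containing 0.5% w/v Albumax, 24 mM bicarbonate and gentamycin. A drop in luciferase activity indicates inhibition.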
VACV Venus inh – qHTS for Stage-Specific Inhibitors of Vaccinia Orthopoxvirus: Venus Reporter Primary qHTS; Vaccinia virus Venus reporter expression, fluorescence; Potency, µM (top dose mostly 36.5 µM), for the others: top-dose activity change, negative = inhibition, most hits filed as inhibitors; 330,000 compounds, 0.46% hits; AID 720580, 2013; calls by dose curve; tested in A549 cells; also: % is scaled to controls: 0 for no effect and ±100 for the full control effect; nearly all actives have a fitted effect of over 30% in size
Active calls of the source: *. Only some compounds are listed: those with a hit (about 11% of all), similar ones and a draw of the others. Unless noted, calls follow the shape of the dose curve; as a rule, active = well fitted inhibition curve with a large enough effect; inconclusive = small, poorly fitted or top-dose-only effect, or another doubt; inactive = no such curve, though single readings can be large or run the other way. Potency is read from the fitted curve at half-maximal effect.

Screening Cc1[nH]n2c(=O)cc(-c3ccc(Cl)cc3)nc2c1-c1ccccc1 returned Vaccinia mCherry 8.9µM* and VACV Venus inh inconclusive.
`Cc1ccc(NC(=O)CSc2nc3ccc(NC(=O)c4ccco4)cc3s2)cc1` gave Vaccinia mCherry -5% and VACV Venus inh -15%.
For Cc1cc(C)cc(NC(=O)COc2ccc3c(C)c(Cc4ccccc4)c(=O)oc3c2)c1 the results were NS1 inh 18%, Pf growth 96h inconclusive, HCV inh 9% and Pf growth 48h 8.3µM*.
For Cc1cc(C)cc(C(=O)NC(CC(N)=O)c2ccc(N3CCN(c4ccccc4)CC3)c([N+](=O)[O-])c2)c1 (stereo not given) the results were NS1 inh 1%, Pf growth 96h 31%, Vaccinia mCherry -13%, HCV inh 3%, Pf growth 48h -18% and VACV Venus inh -22%.
`COc1ccccc1/C=C1\SC(=S)N(CCC(=O)N2CCCCC2CCO)C1=O` (stereo not given) gave NS1 inh 4%, Pf growth 96h inconclusive, Vaccinia mCherry inactive, HCV inh inconclusive, Pf growth 48h inconclusive and VACV Venus inh -29%.
For COCCN1C=C(C(=O)OC)C(c2ccc(OC)c(OC)c2)C(C(=O)OC)=C1 the results were NS1 inh -10%, Vaccinia mCherry inactive, HCV inh inconclusive, Pf growth 48h -9% and VACV Venus inh -6%.
O=C(c1ccccc1)c1ccc(OCC(O)CN2CCN(Cc3ccccc3)CC2)cc1 (stereo not given) was read as NS1 inh -4%, Pf growth 96h inconclusive, HCV inh inconclusive and Pf growth 48h inconclusive.
For O=C(N/N=C(\Cc1ncc[nH]1)c1ccccc1)c1ccncc1 the results were Pf growth 96h inconclusive, Vaccinia mCherry 10µM*, HCV inh inconclusive, Pf growth 48h inconclusive and VACV Venus inh inconclusive.
`CCOC(=O)/C=c1\s/c(=C\c2c(OCC)ccc3ccccc23)c(=O)n1CC(=O)NCC1CCCO1` (stereo not given) gave NS1 inh 13%, Vaccinia mCherry -19%, HCV inh 3.5µM*, Pf growth 48h 12µM* and VACV Venus inh inconclusive.
`O=C(/C=C/c1ccc(O)c([N+](=O)[O-])c1)c1ccc2ccccc2c1` gave NS1 inh 2%, Pf growth 96h inconclusive, Vaccinia mCherry -18%, HCV inh 10%, Pf growth 48h inconclusive and VACV Venus inh 0%.
For COc1cccc(-c2cc(C(=O)Nc3cnn(Cc4ccc(Cl)cc4Cl)c3)no2)c1 the results were Vaccinia mCherry inconclusive and VACV Venus inh 11µM*.
For COC(=O)c1ccc(CNCC(=O)Nc2ccc(C(=O)OC)cc2)cc1 the results were NS1 inh 4%, Pf growth 96h 0.93µM*, HCV inh -42% and Pf growth 48h inconclusive.
Cc1cccn2c(=O)c3cc(C(=O)NCc4ccco4)c(=N)n(C4CCCC4)c3nc12 was read as NS1 inh -1%, Pf growth 96h 2%, Vaccinia mCherry inactive, HCV inh 6.3µM*, Pf growth 48h -4% and VACV Venus inh -6%.
`CCc1nnc(SC(CC)C(=O)Nc2cc(C)ccc2C)c2cc3occc3n12` (stereo not given) gave Vaccinia mCherry -7% and VACV Venus inh -12%.
O=C(NCCc1ccc(F)cc1)c1cccc(NC(=O)c2ccccc2)c1 was read as NS1 inh -8%, Pf growth 96h inconclusive, HCV inh 22µM* and Pf growth 48h -12%.
CC(=O)N(CC(=O)Nc1nn(-c2ccccc2)nc1C(N)=O)Cc1ccccc1 was read as NS1 inh -9%, HCV inh -16% and Pf growth 48h 1µM*.
`Cc1ccc(Cl)cc1N1CCN(C(CC(C)C)c2nnnn2CC2CCCO2)CC1` (stereo not given) gave NS1 inh -4%, Pf growth 96h 0%, HCV inh 8%, Pf growth 48h inconclusive and VACV Venus inh 16%.
For CCN1CCN(c2ccc(S(=O)(=O)N3CCCCC3)cc2NC(=O)C(C)Oc2ccc(F)cc2)CC1 (stereo not given) the results were Pf growth 96h -24%, Vaccinia mCherry -7%, HCV inh inconclusive, Pf growth 48h 8.3µM* and VACV Venus inh -19%.
